In all, about 130,000 compounds went through this assay and about 1,200 (0.92%) were called active. Inconclusive results (about 3%) are left out. The full list was thinned out, with actives kept by preference. A number with no mark means an inactive call. Calls follow the shape of the dose curve; as a rule, active = well fitted cell-killing curve with a large enough effect; inconclusive = small, poorly fitted or top-dose-only effect; inactive = no such curve, though single readings can be large or run the other way.
Experiment: qHTS Screen for Compounds that Selectively Target Cancer Cells with p53 Mutations: Cytotoxicity of p53ts Cells at the Permissive Temperature; also: nearly all actives have a fitted effect of over 55% in size;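 as to activity change, negative = cytotoxicity: 0% = DMSO and -100% = full killing by reference compound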
Conditions: H1299-p53A138V at 32C, ATP luminescence viability, 24 h; series mostly up to 46.1 µM; activity change, negative = cytotoxicity: at the top concentration
Outline: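 H1299-p53 A138V cells (temperature-sensitive p53) exposed 24 h to up to 46 uM compound at 32C, where p53 is wild-type in conformation. Viability read as ATP luminescence and normalised to DMSO and 100 uM tamoxifen. AC50 fitted with the Hill equation.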
Potency is read from the fitted curve at half-maximal effect.

Compared with `CCC(CC)c1nnc(NS(=O)(=O)Cc2ccccc2)s1`, `CCOc1ccc(N(Cc2ccccc2)C(=O)c2nc(SCC)ncc2Cl)cc1` is lower in “activity change, negative = cytotoxicity” value: 4.53% for the first, 4.15% for the second.

Going from `CCc1ccc(CNC(=O)C2CCN(c3nn4cc(-c5ccc(F)cc5)nc4s3)CC2)cc1` to `CCc1ccc(CNC(=O)c2cc3cc4ccc(OC)cc4nc3o2)cc1`, the “activity change, negative = cytotoxicity” value rises from -3.23% to 3.47%.

Compared with `CCOc1ccccc1NC(=O)c1ccc2c(c1)CCN2S(=O)(=O)c1ccc(C)cc1`, `O=C(Nc1cc(C(F)(F)F)ccc1Cl)c1ccc2c(c1)CCN2S(=O)(=O)c1ccccc1` is lower in “activity change, negative = cytotoxicity” value: 7.8% for the first, 4.42% for the second.

Compared with `COC(=O)c1cc(NC(=O)CCc2c(C)nc3c4c(C)cc(C)nc4nn3c2C)cc(C(=O)OC)c1`, `Cc1cc(C)c(NC(=O)CCc2c(C)nc3c(c(C)nn3C(C)(C)C)c2C)c(C)c1` is lower in “activity change, negative = cytotoxicity” value: 8.69% for the first, 7.76% for the second.

Compared with `CCN(CC)c1ccc(NC(=O)CN2CCN(CC(=O)Nc3ccc(Cl)cc3)CC2)cc1`, `CCOc1ccc(NC(=O)CN(Cc2ccccc2)S(=O)(=O)c2ccc(Cl)cc2)cc1` is lower in “activity change, negative = cytotoxicity” value: -4.64% for the first, -9.94% for the second.

First: Cc1c(Cl)cccc1NC(=O)c1noc2c1CCCC2
Second: O=C(Nc1cc(C(F)(F)F)ccc1Cl)c1nc2ccccc2nc1N1CCCCC1
The “activity change, negative = cytotoxicity” value of the first is lower: -24.1% for the first, -6.02% for the second.

Compared with `O=C(Nc1cccnc1)c1ccc2c(c1)OCO2`, `C/C(=C\C(=O)c1cccnc1)Nc1ccc(C)c(C)c1` is lower in “activity change, negative = cytotoxicity” value: -11.3% for the first, -22.1% for the second.

First: CCOc1ccc(-c2nonc2NC(=O)c2oc3ccc(C)cc3c2C)cc1OCC
Second: COc1ccc(CCNC(=O)c2cc(-c3ccc4c(c3)OCO4)on2)cc1OC
The “activity change, negative = cytotoxicity” value of the first is higher: -3.06% for the first, -7.31% for the second.

Going from `COc1ccc(NC(=O)c2sc3nc[nH]c(=O)c3c2C)cc1` to `COc1ccc(OCC(=O)Nc2cccc(C(=O)OCc3cc(=O)n4nc(C)sc4n3)c2)cc1`, the “activity change, negative = cytotoxicity” value falls from 2.8% to -8.09%.

Going from `O=C(Nc1cccc(NC(=O)c2ccco2)c1)c1cnccn1` to `Cc1ccnc(NC(=O)c2ccc(NC(=O)c3ccco3)cc2)c1`, the “activity change, negative = cytotoxicity” value falls from -6.2% to -29.1%.

Going from `CCn1c(CN2CCC(C)CC2)nc2cc(NC(=O)c3ccccc3[N+](=O)[O-])ccc21` to `CCC(=O)N1c2ccccc2CC1C(=O)N1CCN(c2cccc(OC)c2)CC1` (stereo unspecified), the “activity change, negative = cytotoxicity” value falls from 2.93% to 1.92%.

Going from `CCCCc1nn2c(=O)cc(COC(=O)c3ccccc3NC(=O)C(C)(C)C)nc2s1` to `Cc1nn2c(=O)cc(COC(=O)c3ccccc3NC(=O)COc3ccccc3C)nc2s1`, the “activity change, negative = cytotoxicity” value rises from -3.39% to -2.82%.

Going from `COc1ccccc1NC(=O)C(=O)c1cc(C)n(-c2ccccc2F)c1C` to `Cc1ccccc1N1CC(c2nc3ccccc3[nH]2)CC1=O` (stereo unspecified), the “activity change, negative = cytotoxicity” value rises from 1.04% to 8.66%.

First: O=C(CCSCc1ccccc1F)N1CCN(c2ccc(Cl)cc2)CC1
Second: O=C(CCc1cn(Cc2ccc(F)cc2)c2ccccc12)NC1CCCCC1
The “activity change, negative = cytotoxicity” value of the first is lower: -8.82% for the first, 1.41% for the second.

Compared with `COC(=O)c1ccc2c(=O)n(CC3CCCO3)c(=S)[nH]c2c1` (stereo unspecified), `COc1c(Cl)cc(C(=O)N(Cc2ccccc2F)C2CCS(=O)(=O)C2)cc1Cl` (stereo unspecified) is lower in “activity change, negative = cytotoxicity” value: 6.83% for the first, 0.249% for the second.

Compared with `Cc1ccsc1C(=O)OCC(=O)c1cc2ccccc2o1`, `CN1C(=O)c2ccccc2Sc2ccc(NC(=O)Cc3ccc(Cl)cc3)cc21` is higher in “activity change, negative = cytotoxicity” value: -15.9% for the first, 32.9% for the second.

First: Cc1[nH]c2ccccc2c1C(c1ccccc1)c1cccs1 (stereo unspecified)
Second: O=C(Nc1cccc(NC(=O)c2ccc(Br)cc2)c1)c1ccccc1
The “activity change, negative = cytotoxicity” value of the first is higher: 3.42% for the first, -4.77% for the second.

First: CC(=O)c1ccc(NC(=O)c2nc(-c3ccc(C)cc3)n3c2CCCCC3)cc1
Second: Cc1ccc(C(=O)N2CCCCCC2)cc1Br
The “activity change, negative = cytotoxicity” value of the first is higher: 8.72% for the first, 4.16% for the second.

Going from `CCOc1cc(C2c3c(-c4ccc(Br)cc4)n[nH]c3C(=O)N2c2ccc(Cl)cc2)ccc1O` (stereo unspecified) to `Cc1ccc(Cl)cc1NC(=O)CCS(=O)(=O)c1ccc(Br)s1`, the “activity change, negative = cytotoxicity” value falls from 14.7% to 6.48%.

Compared with `COc1ccc(Cn2ccnc2SCC(=O)NCc2ccco2)cc1`, `Cc1cccc(NC(=O)N2CCN(C)c3ncccc32)c1C` is lower in “activity change, negative = cytotoxicity” value: -3.47% for the first, -5.84% for the second.

Compared with `Cc1cc(/C=N/n2cnnc2)c(C)n1-c1cccc(C(=O)O)c1`, `COc1ccc(C)cc1N(C)C(=O)c1c(C)oc2ncnc(N3CCOCC3)c12` is higher in “activity change, negative = cytotoxicity” value: -3.07% for the first, 4.57% for the second.

With `O=C(Nc1cccnc1)c1noc2c1CCCCC2` the Potency was 12.6 µM (active).
For `O=C(Nc1ccc(NC(=O)c2cccs2)cn1)c1ccco1`, the Potency was 6.31 µM (active).
For `Cc1nn2c(=O)cc(COC(=O)c3cccc(NC(=O)COc4ccccc4Cl)c3)nc2s1`, the Potency was 10 µM (active).
In the case of `Cc1ccsc1C(=O)OCC(=O)c1cc(C)n(CC2CCCO2)c1C` (stereo unspecified), the Potency is reported as 5.01 µM (active).
For `Cc1ccc2cc3cc(C(=O)N4CCCCCC4)oc3nc2c1`, the Potency was 10 µM (active).
For `CCOc1ccc(N(Cc2ccccc2)C(=O)c2nc(S(C)(=O)=O)ncc2Cl)cc1`, the Potency was 12.6 µM (active).
For `C/C(=C\C(=O)c1ccccc1)Nc1cccc(O)c1`, the Potency was 10 µM (active).
With `Cc1ccccc1-n1c(C)cc(/C=C2\NC(=O)NC2=O)c1C` the Potency was 15.8 µM (active).
In the case of `COc1c2c(cc3occ(-c4ccc5c(c4)OCO5)c(=O)c13)OC(C)(C)C=C2`, the Potency is reported as 10 µM (active).
